Our source for the z-score and composite z-score values is PubChem BioAssay.

Assay [1] can be described thus: E. coli DRC41 culture turbidity changes, primary screen, E. coli filamentation inducer project, strain DRC41, OD650, 48 h (AID 1152).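 Also: E. coli MC1000 strain DRC41 lacking acrAB efflux pump and sulA.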 As to conditions: E. coli DRC41 (acrAB sulA), higher = more signal, called active from +8 up or from −8 down.
Assay [2] in a line: small-molecule binders of probe aLefty1, primary screen, biochemical, small-molecule microarray, 635/667 nm fluorescence (AID 1153).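 Also: score merges spot fluorescence with signal-to-noise ratio from the scanned slide images.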 Conditions: higher = more signal.
The nature of assay [3]: PSAC antagonists in infected red cells, primary screen, cell-based, P. falciparum Indochina, OD700, 1 h (AID 1154). Conditions: P. falciparum Indochina infected RBC osmotic lysis, higher = more signal, called active from +8 up or from −8 down.
The nature of assay [4]: PSAC antagonists in infected red cells, primary screen, cell-based, P. falciparum Indochina, OD700, 2 h (AID 1155).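 Also: lysis reports solute entry through the parasite surface anion channel PSAC; channel blockers reduce lysis of infected cells.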 As to conditions: P. falciparum Indochina infected erythrocytes, osmotic lysis OD700; higher = more signal, called active from +8 up or from −8 down.
The nature of assay [5]: osmotic lysis modulators in infected erythrocytes, primary screen, PSAC antagonist project, cell-based, P. falciparum Indochina, OD700, 3 h (AID 1156). Conditions: higher = more signal, called active from +8 up or from −8 down.
A short description of assay [6]: PSAC antagonists in infected red cells, primary screen, cell-based, P. falciparum Indochina, OD700, 18 h (AID 1157). Conditions: P. falciparum Indochina infected erythrocytes, osmotic lysis OD700, 18 h; higher = more signal, called active from +8 up or from −8 down.
Assay [7] can be described thus: modulators of S6 phosphorylation in cells, primary screen, cell-based, A549, cytoblot, luminescence, serum-stimulated (AID 1158).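 Also: serum-stimulated A549 lung adenocarcinoma cells; signal is phosphorylated S6 detected by cytoblot immunostaining with HRP secondary.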 As to conditions: A549 phospho-S6 cytoblot, 5 h, higher = more signal.
Assay [8] addresses NADPH oxidase 2 (Homo sapiens) (UniProt P04839). In words: NOX2-dependent H2O2 signal modulators, primary screen, NOX inhibitor project, cell-based, HEK293-NOX2, PMA-stimulated, Amplex Red fluorescence (AID 1159). Also: test concentration not given here. As to conditions: 45 min, higher = more signal, called active from +8 up or from −8 down.
In assay [9] the target is NADPH oxidase 4 (Homo sapiens) (UniProt Q9NPH5). In words: NOX4-dependent H2O2 signal modulators, primary screen, NOX inhibitor project, cell-based, HEK293-NOX4, tetracycline-induced, Amplex Red fluorescence (AID 1160). As to conditions: 45 min, higher = more signal, called active from +8 up or from −8 down.
Sequence of NADPH oxidase 4 (Homo sapiens) (Q9NPH5 whole entry, looked up): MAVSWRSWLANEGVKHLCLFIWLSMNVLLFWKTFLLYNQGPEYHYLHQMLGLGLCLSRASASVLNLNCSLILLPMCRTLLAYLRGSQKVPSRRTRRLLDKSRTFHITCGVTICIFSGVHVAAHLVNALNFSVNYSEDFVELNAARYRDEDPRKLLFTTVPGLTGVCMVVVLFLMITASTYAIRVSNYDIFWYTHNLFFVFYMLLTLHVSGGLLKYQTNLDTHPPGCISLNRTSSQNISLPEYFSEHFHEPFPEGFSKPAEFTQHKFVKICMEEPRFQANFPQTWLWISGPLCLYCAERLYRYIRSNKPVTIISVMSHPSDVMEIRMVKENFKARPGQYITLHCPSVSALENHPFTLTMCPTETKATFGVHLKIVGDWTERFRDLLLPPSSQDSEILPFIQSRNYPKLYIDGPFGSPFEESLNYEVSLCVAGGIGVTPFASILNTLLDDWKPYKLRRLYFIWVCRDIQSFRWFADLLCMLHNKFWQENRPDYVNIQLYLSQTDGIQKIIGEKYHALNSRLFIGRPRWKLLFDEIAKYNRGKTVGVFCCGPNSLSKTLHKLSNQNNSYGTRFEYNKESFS
Assay [10] has as its target NADPH oxidase 5 (Homo sapiens) (UniProt Q96PH1). Put plainly: NOX5-dependent H2O2 signal modulators, primary screen, NOX inhibitor project, cell-based, HEK293-NOX5, Amplex Red fluorescence (AID 1161). Conditions: HEK293-NOX5, ionomycin, 45 min, higher = more signal.
The nature of assay [11]: A549 cell viability effects, profiling panel, calcein-AM fluorescence, 48 h, basal (AID 1162). Also: test concentration not given here. As to conditions: higher = more signal.
A short description of assay [12]: adipocyte viability effects, profiling panel, cell-based, 3T3-L1 adipocytes, calcein-AM fluorescence, 48 h, basal (AID 1163). Also: test concentration not given here. As to conditions: 3T3-L1 adipocytes viability, higher = more signal.
Assay [13] is described as follows: HepG2 cell viability effects, profiling panel, calcein-AM fluorescence, 48 h, basal (AID 1164). Also: test concentration not given here. As to conditions: higher = more signal.
Assay [14] in a line: MM1S cell viability effects, profiling panel, calcein-AM fluorescence, 48 h, basal (AID 1165).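 Also: viability of MM1S multiple myeloma cells under basal unstimulated conditions; test concentration not given here.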 Conditions: higher = more signal.
Assay [15] can be described thus: basal RPMI8226 viability, no added stimulus, profiling panel, cell-based, calcein-AM fluorescence, 48 h, PK04 Diversity Set (AID 1166).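 Also: cells grown under basal conditions without added stimulus; test concentration not given here.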 As to conditions: RPMI8226 myeloma viability, higher = more signal.
Assay [16] can be described thus: basal HepG2 mitochondrial membrane potential changes, profiling panel, cell-based, JC-1 fluorescence, 24 h, 100 nL compound (AID 1167). Also: test concentration not given here. As to conditions: higher = more signal.
Assay [17] in a line: basal 3T3-L1 adipocyte mitochondrial potential changes, profiling panel, cell-based, JC-1 fluorescence, 3T3-L1 adipocytes, 24 h, 100 nL compound (AID 1168). Also: test concentration not given here. As to conditions: JC-1 mitochondrial fluorescence, higher = more signal, called active from +8 up or from −8 down.
Assay [18] is described as follows: basal RPMI8226 mitochondrial membrane potential changes, profiling panel, cell-based, JC-1 fluorescence, 24 h, 100 nL compound (AID 1169). Also: test concentration not given here. Conditions: RPMI8226 myeloma, JC-1 mitochondrial potential fluorescence, higher = more signal.
The nature of assay [19]: basal MM1S mitochondrial membrane potential changes, profiling panel, cell-based, JC-1 fluorescence, 24 h, 100 nL compound (AID 1170). Also: test concentration not given here. Conditions: higher = more signal.
Assay [20] in a line: A549 lung cancer cell viability effects, profiling panel, resazurin fluorescence, 24 h, PK04 Diversity Set (AID 1171). Also: test concentration not given here. As to conditions: higher = more signal, called active from +8 up or from −8 down.

SMILES strings stand for the structures. Active and inactive are the calls of the source.

Sequence of NADPH oxidase 2 (Homo sapiens) (P04839 whole entry, looked up): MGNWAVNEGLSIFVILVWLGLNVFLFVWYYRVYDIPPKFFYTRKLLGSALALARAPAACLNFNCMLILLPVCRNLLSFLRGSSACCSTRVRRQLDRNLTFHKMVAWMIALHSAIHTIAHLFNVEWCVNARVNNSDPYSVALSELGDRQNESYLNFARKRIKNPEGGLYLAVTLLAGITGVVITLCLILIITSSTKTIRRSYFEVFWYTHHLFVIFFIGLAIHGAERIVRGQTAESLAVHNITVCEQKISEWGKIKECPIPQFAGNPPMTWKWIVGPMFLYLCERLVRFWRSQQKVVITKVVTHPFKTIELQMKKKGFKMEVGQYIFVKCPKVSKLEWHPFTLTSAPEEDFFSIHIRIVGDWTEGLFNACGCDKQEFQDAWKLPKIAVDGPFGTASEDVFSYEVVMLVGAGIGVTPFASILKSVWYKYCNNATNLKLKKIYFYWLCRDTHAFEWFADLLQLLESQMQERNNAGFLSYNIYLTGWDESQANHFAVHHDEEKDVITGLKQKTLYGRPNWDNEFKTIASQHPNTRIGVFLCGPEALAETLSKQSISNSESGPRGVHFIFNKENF
Sequence of NADPH oxidase 5 (Homo sapiens) (Q96PH1 whole entry, looked up): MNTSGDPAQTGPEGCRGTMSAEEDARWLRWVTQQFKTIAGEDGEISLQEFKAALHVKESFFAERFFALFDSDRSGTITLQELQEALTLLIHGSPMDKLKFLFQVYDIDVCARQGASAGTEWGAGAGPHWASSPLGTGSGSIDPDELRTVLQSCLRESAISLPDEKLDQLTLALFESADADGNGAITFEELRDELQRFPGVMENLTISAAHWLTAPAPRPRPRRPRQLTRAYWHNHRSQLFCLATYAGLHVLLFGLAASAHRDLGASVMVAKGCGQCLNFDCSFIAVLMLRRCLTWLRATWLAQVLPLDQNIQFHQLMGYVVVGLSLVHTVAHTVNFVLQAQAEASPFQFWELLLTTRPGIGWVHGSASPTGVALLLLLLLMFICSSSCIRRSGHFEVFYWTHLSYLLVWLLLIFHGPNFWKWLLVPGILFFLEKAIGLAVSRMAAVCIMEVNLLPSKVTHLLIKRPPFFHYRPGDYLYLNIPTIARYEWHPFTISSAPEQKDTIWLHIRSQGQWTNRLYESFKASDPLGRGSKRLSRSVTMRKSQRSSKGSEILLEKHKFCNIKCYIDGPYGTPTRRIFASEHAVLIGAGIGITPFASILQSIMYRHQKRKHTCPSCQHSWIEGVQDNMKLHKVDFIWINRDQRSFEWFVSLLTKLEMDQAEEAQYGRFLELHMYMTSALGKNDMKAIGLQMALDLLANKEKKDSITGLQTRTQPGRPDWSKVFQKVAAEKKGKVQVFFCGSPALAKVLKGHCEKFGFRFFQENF

`CCCC[C@@H](O)C1=C(COc2ccccc2)Cn2c(=O)n(-c3ccccc3)c(=O)n2[C@H]1CO`: the z-score in assay [1] was 2.85 (inactive); in assay [3] it was 2.58 (inactive); in [4], -0.478 (inactive); in assay [5], -0.34 (inactive); in assay [6], -2.27 (inactive); in assay [7], 0.814. Besides, the z-score in assay [8] was -0.809 (inactive); in assay [9] it was 0.33 (inactive); in [10] it was -0.235; in [11], 0.753; in assay [12] it was 0.409; in assay [13], -0.0994. In addition, the z-score in assay [14] is 0.356; in [15], -1.02; in assay [16], -0.368; in assay [17], 0.334 (inactive); in assay [18], 0.42; in assay [19], 0.277. Besides, in assay [20], the z-score was -0.515 (inactive). Moreover, the composite z-score in [2] is -0.275.
Regarding `CCCCCCCCCCC(O)C1C=CC2C(=O)NC(=O)C2N1Nc1ccccn1` (stereo not given), the z-score was -8.86 (active) in assay [1]; 19.9 (active) in assay [3]; 6.41 (inactive) in [4]; -0.0795 (inactive) in [5]; 2.71 (inactive) in assay [6]; -1.18 in assay [7]. Also, the z-score in assay [8] is -2.33 (inactive); in assay [9], -5.71 (inactive); in [10], -0.309; in assay [11], -3.22; in assay [12], -0.964; in assay [13] it was -4.08. Also, the z-score is -3.81 in [14]; -4.13 in [15]; -3.82 in [16]; -0.46 (inactive) in assay [17]; -0.944 in assay [18]; -0.657 in assay [19]. For the same compound, the z-score in assay [20] was -1.5 (inactive). In [2], this compound showed a composite z-score of 0.0312.
Take `COCCOC(=O)N1C(=O)[C@@]2(c3cc(C#CCCO)ccc31)[C@H](C(=O)NC[C@H](O)c1ccccc1)[C@H]1C(=O)O[C@H](c3ccccc3)[C@H](c3ccccc3)N1[C@@H]2c1ccccc1OCCO`: the z-score in assay [1] was -0.0118 (inactive); in assay [3], 2.52 (inactive); in assay [4] it was 0.963 (inactive); in assay [5], -0.654 (inactive); in assay [6], 0.705 (inactive); in assay [7], -0.18. The z-score in assay [8] was 1.54 (inactive); in assay [9], 0.992 (inactive); in [10] it was 1.17; in assay [11], 1.27; in [12], 0.904; in [13], 1.21. In addition, the z-score in assay [14] was -1.96; in [15], -3.05; in [16] it was -1.36; in assay [17] it was 0.833 (inactive); in [18] it was -0.844; in assay [19], -0.424. In [20], the z-score is 0.715 (inactive). The same compound returned a composite z-score in [2] of 0.213.
Regarding `OCc1ccc(-c2cc[n+](Cc3cccc(OC(F)(F)F)c3)cc2)cc1`, the z-score was 0.0027 (inactive) in assay [1]; 0.51 (inactive) in assay [3]; 0.409 (inactive) in assay [4]; -0.445 (inactive) in assay [5]; -0.0616 (inactive) in assay [6]; -0.104 in assay [7]. The z-score in assay [8] was -0.316 (inactive); in assay [9], -0.0783 (inactive); in assay [10], -3.79; in assay [11] it was -1.19; in [12], 0.983; in assay [13] it was -0.52. Further, the z-score in [14] was 0.47; in assay [15], -0.483; in assay [16], -0.628; in assay [17] it was 0.296 (inactive); in [18], -0.672; in [19], -0.704. In addition, the z-score in assay [20] is -0.395 (inactive). Further, the composite z-score in [2] amounted to 0.423.
With `CC(C)NC(=O)[C@@H]1c2ccccc2C(=O)N(Cc2cc(C(F)(F)F)cc(C(F)(F)F)c2)[C@H]1c1ccc(CO)cc1`, the z-score in assay [1] is -0.464 (inactive); in assay [3], 1.54 (inactive); in assay [4], 0.349 (inactive); in [5], -0.113 (inactive); in assay [6], 0.057 (inactive); in [7], -0.167. Also, the z-score is 0.513 (inactive) in assay [8]; 0.349 (inactive) in assay [9]; -0.284 in [10]; -0.255 in assay [11]; 0.884 in assay [12]; -0.355 in assay [13]. In addition, the z-score was -1.1 in [14]; -1.42 in [15]; 0.571 in assay [16]; 0.198 (inactive) in [17]; 0.967 in assay [18]; 0.144 in assay [19]. Further, in assay [20], the z-score is 0.634 (inactive). For the same compound, in assay [2], the composite z-score stood at 0.358.
In the case of `CCOC(=O)C[C@H]1[C@H](OC(=O)c2ccccc2-c2ccccc2)[C@@H](NC(=O)c2ccccc2)c2cc(OCCCO)ccc2N1C(=O)Cc1ccc(OC)cc1`, the z-score in [1] was -0.81 (inactive); in assay [3] it was 2.01 (inactive); in assay [4], 0.318 (inactive); in [5], -0.338 (inactive); in assay [6] it was 0.109 (inactive); in assay [7], 0.0269. The z-score in assay [8] is 0.639 (inactive); in assay [9], 1.22 (inactive); in [10] it was 0.327; in assay [11] it was 1.29; in assay [12], 0.182; in assay [13], 0.144. For the same compound, the z-score in assay [14] was -0.128; in assay [15], 0.206; in assay [16], 1.02; in assay [17] it was -0.387 (inactive); in [18] it was -1.04; in assay [19] it was 0.277. The z-score in assay [20] was 0.995 (inactive). Besides, the composite z-score in assay [2] is -0.193.
In the case of `COC(=O)[C@@]1(Cc2ccc(OC)cc2)[C@H]2c3cc(C(=O)N4CCCC4)n(CCF)c3C[C@H]2CN1C(=O)c1ccccc1`, the z-score in [1] was -1.28 (inactive); in assay [3], 10.4 (active); in assay [4], 1.42 (inactive); in assay [5], 2.39 (inactive); in assay [6], 1.13 (inactive); in assay [7], 0.181. Moreover, the z-score in assay [8] is -0.201 (inactive); in assay [9], -2.52 (inactive); in [10] it was -3.65; in assay [11], -1.41; in assay [12] it was 1.71; in assay [13], -0.336. Further, the z-score in [14] is 0.0026; in assay [15], -1.05; in assay [16] it was 3.33; in assay [17], -1.65 (inactive); in [18], -0.178; in assay [19], -0.0401. Moreover, the z-score in [20] is -1.55 (inactive). Also, the composite z-score in assay [2] is 2.49.
As for `COCCOC(=O)N1C(=O)[C@@]2(c3cc(C#CC4(O)CCCCCC4)ccc31)[C@H](C(=O)N1CCN(c3ncccn3)CC1)[C@H]1C(=O)O[C@H](c3ccccc3)[C@H](c3ccccc3)N1[C@@H]2c1ccc(O)cc1`, the z-score in assay [1] is 0.923 (inactive); in [3] it was 0.71 (inactive); in assay [4], 0.566 (inactive); in [5] it was 0.991 (inactive); in [6], 0.613 (inactive); in [7], 0.274. Besides, the z-score in [8] is 1.43 (inactive); in [9], -1.31 (inactive); in assay [10], 1.49; in assay [11], 1.09; in [12], 0.146; in assay [13] it was 0.871. Further, the z-score is -1.12 in [14]; -0.372 in assay [15]; -0.641 in assay [16]; 0.799 (inactive) in assay [17]; -0.57 in [18]; 0.532 in assay [19]. For the same compound, the z-score in [20] was 0.445 (inactive). For the same compound, the composite z-score in assay [2] worked out at 0.63.
Consider `CCCC=C(CCC)[C@@H](NC(=O)Cc1ccccc1)c1ccc(C(=O)OC)cc1`, for which the z-score in [1] is -1.45 (inactive); in [3] it was 1.19 (inactive); in assay [4] it was 0.194 (inactive); in assay [5], -0.0448 (inactive); in assay [6], 0.25 (inactive); in assay [7], -0.504. Moreover, the z-score in assay [8] is -0.458 (inactive); in assay [9] it was 0.261 (inactive); in assay [10], 1.89; in assay [11], -0.988; in [12], -0.735; in assay [13], -0.512. Also, the z-score in assay [14] was -2.42; in assay [15], -0.513; in [16], -1.59; in assay [17], -1.7 (inactive); in assay [18] it was -0.566; in assay [19], -2.09. Further, the z-score in [20] was -0.712 (inactive). Moreover, the composite z-score in [2] was determined as 1.47.
